Laboratory results from the OligoGym collection.

molecular target: MED31; experiment: pooled miR-30 sensor sort-seq; sequence = guide strand; details: shRNA
Further: reference of the scale not given here.

| Sequence | sensor-assay potency score (higher = more potent) |
| --- | --- |
| TTTGCTGTTGCTGCTCTGCCAA | -0.936 |
| TCCAACTCCAACTGAAACCGAA | -1.04 |
| TTGCACAAATTCCAACTCCAAC | -1.8 |
| TTGCTGTTGCTGCTCTGCCAAG | -1.72 |
| TAAATTTCGCACACTGAGCATT | -1.04 |
| TCTAACATGTGTAAACACTGAG | 0.543 |

molecular target: MEI1; experiment: as above; details: shRNA

| Sequence | sensor-assay potency score (higher = more potent) |
| --- | --- |
| TTGCTCTGACACATTCCTGAGC | -0.804 |
| TAGCACTTTCTCCCAGTCCATC | -1.62 |
| TAGACTAGCTGCAGGTCTGGGA | -0.257 |
| TTTTCTGATTGCACTGACCATA | -0.486 |
| TTGCGCACTAACGACACGCCGG | -1.01 |
| TCTTGCTCTGACACATTCCTGA | 0.143 |
| TTCTCTGAATCTCTACTGGAGG | -0.666 |
| TTGTGAGCTGTGTCCACTGGGC | -0.159 |
| TGGAACAGGACTACTAAGCTGG | 0.124 |
| AAAGGTAACAGACAGAAGCTTG | -0.962 |
| ATGGTGAGTATAGACTAGCTGC | -0.611 |

molecular target: MEN1; experiment: as above; details: shRNA

| Sequence | sensor-assay potency score (higher = more potent) |
| --- | --- |
| TATGACATCGGAGACCTTCTTC | 0.751 |
| TTCATCTGCACTTGCGACTGTG | 0.123 |
| TTCTTCATCTGCACTTGCGACT | -0.844 |
| TCATCTGCACTTGCGACTGTGC | -1.27 |
| TTCTTCACCAGCTCACGGCTGG | -0.0281 |
| TAGATCTCCTCGTCTTCCCGGC | -0.0589 |
| TTGTAGTCCTGGATGACAGTGG | 0.138 |
| TACTTCAAAGAACTCCTTGTAG | 0.208 |
| TAGTAGGTCTTGGCTGAGGCAA | -1.23 |
| TTCAGGTACAGCCAGCTCCGCT | -1.42 |
| TAGAGGGACAGGTCGACGGCGC | -0.785 |
| TTGTGGTAGAGGGTGAGTGGGT | -0.985 |

molecular target: MEPCE; experiment: as above; details: shRNA

| Sequence | sensor-assay potency score (higher = more potent) |
| --- | --- |
| TTGTGGAACAGGTACACAGGAC | -0.946 |
| TAGTGTCGGATGTTTTGGCGGG | -0.437 |
| TTCTTGTAGATCGTTTCTGTAA | -0.866 |
| TTTCGAACGGTGGTGGTCCCTT | -0.585 |
| TAAGAGTCTTTCTCTTGCCATA | -1.25 |
| TTGGATTCGGTAGTAGTTCTTG | 0.313 |
| TAGTATTTGCAATAATTCCCAT | -0.782 |
| TAGTAGTTCTTGTAGATCGTTT | -0.407 |
| TAACTGAGGCAGCTGGAGGGGC | -0.431 |
| TTCAGATGCACCCACTTGGTGA | -1.03 |
| TGATGTGTCCGCTCCATCCAAG | -1.38 |
